Experimental data taken from PubChem BioAssay AID652054 (National Center for Advancing Translational Sciences (NCATS), 2013).
Screen size: about 360,000 compounds; about 9,100 (2.5%) were called active. Another 4% or so got no clear call; they are omitted. This is one part of a sample in which actives are shown more often than they occur. A number with no mark means an inactive call. Rule as the data show it: active = max response below about -50%; inconclusive = no clear call, values can overlap the other calls; inactive = above that.

What follows are compounds tested against D(3) dopamine receptor (Homo sapiens) (UniProt P35462) (assay: qHTS of D3 Dopamine Receptor Antagonist: qHTS). Conditions: D3R cells, DiscoveRx beta-arrestin luminescence, antagonist mode; hits give low values.
D(3) dopamine receptor (Homo sapiens), sequence (P35462 whole entry, looked up): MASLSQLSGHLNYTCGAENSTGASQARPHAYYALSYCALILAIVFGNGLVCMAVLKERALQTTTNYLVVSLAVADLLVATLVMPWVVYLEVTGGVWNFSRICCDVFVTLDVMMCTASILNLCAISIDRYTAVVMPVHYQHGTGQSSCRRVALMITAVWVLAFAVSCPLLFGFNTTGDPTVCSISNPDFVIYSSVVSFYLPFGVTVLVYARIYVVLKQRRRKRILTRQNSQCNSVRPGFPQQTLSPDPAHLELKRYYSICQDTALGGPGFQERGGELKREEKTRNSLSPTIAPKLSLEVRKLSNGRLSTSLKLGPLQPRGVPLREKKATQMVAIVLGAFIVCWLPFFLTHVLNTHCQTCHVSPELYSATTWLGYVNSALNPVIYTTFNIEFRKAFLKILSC
Summary of the method: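 Cells plated overnight at 1500 cells/well, then exposed to library compounds with dopamine controls for 90 minutes at 37 degrees C. DiscoveRx reagent added for 30–60 minutes at room temperature; luminescence read, quantitative HTS format.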
% is scaled to controls: 0 for no effect and ±100 for the full control effect.

Row | Compound | max response, negative = inhibition
1 | Nc1nc2c(ncn2[C@@H]2O[C@H](CNCc3ccc(OCCCN4CCOCC4)cc3)[C@@H](O)[C@H]2O)c(=O)[nH]1 | -3.82%
2 | CC1(Oc2ccc(Cl)cc2)CCN(Cc2csc3ccccc23)C1 (stereo not given) | -85.5% (active)
3 | Cc1cccc(CN2CCN(C3CN(Cc4ccccc4)S(=O)(=O)C3)CC2)c1 (stereo not given) | -8.28%
4 | Cn1c(-c2ccc(F)cc2)cnc1SCC(=O)NCc1ccco1 | -51.9% (active)
5 | CN1CCN(/N=C2/C(=O)Nc3ccc([N+](=O)[O-])cc32)CC1 | -3.16%
6 | COC(=O)c1cc(OC)ccc1-c1ccc(OC)cc1 | -8.91%
7 | C[C@H]1COc2cc(N3CCSCC3)ccc2S(=O)(=O)N1 | -22.5%
8 | COc1ccc(C2=Nc3ccccc3NC(=O)C2N(C(=O)c2cc3ccccc3[nH]2)c2ccccc2)cc1 (stereo not given) | -13.2%
9 | COc1ccc(S(=O)(=O)N(C)C)cc1NC(=O)COC(=O)c1n[nH]c2ccccc12 | 16%
10 | COc1ccc(C(=O)O)cc1S(=O)(=O)NC1CCN(Cc2ccccc2)CC1 | 8.04%
11 | O=C(NCc1ccc(F)cc1)c1cc(C2CCCCN2C(=O)C2CCCCC2)on1 (stereo not given) | 2.42%
12 | COc1ccc(NC(=O)CCCC2CCCCC2)c(OC)c1 | 11.6%
13 | CC[C@]12c3[nH]c4ccc(Cl)cc4c3CCN1C(=O)[C@@H](CC(=O)NCCN1CCOCC1)C[C@@H]2C(=O)N1CCN(C(=O)C2CC2)CC1 | 6.27%
14 | CC(=O)c1cccc(-c2cnc3c(NC=O)cc(-c4cccc(C(=O)N(C)C)c4)cn23)c1 | 39.2%
15 | CCOC(=O)[C@]12CCCC=C1N(CCC1=CCCCC1)C(=O)[C@H](CC(=O)NCCCCc1ccccc1)C2 | -12.8%
16 | N#CCCn1cnc2ccccc21 | -1.87%
17 | C[C@H](CO)N1C[C@H](C)[C@@H](CN(C)C(=O)c2cnccn2)Oc2ncc(Br)cc2C1=O | -23.4%
18 | COc1ccc(NC(=O)C(=O)NCC(c2ccco2)N2CCc3ccccc3C2)cc1 (stereo not given) | 6.38%
19 | CC(C)(C)CC(=O)Nc1nc(C(N)Cc2ccc(C(F)(F)F)cc2)cs1 (stereo not given) | 0%
20 | Cn1cc(Cl)c(C(=O)NNC(=S)Nc2cccc(Cl)c2)n1 | -24.3%
21 | CC[C@]1(C(=O)OC)[C@H]2C(=O)N(Cc3ccccc3)C(=O)[C@H]2[C@H]2CN=C(SCc3ccc(Cl)cc3)N21 | -3.9%
22 | COc1ccc(CC(N)c2csc(NC(=O)NC(c3ccccc3)c3ccccc3)n2)cc1 (stereo not given) | -20.6%
23 | Cn1c(NCc2cccnc2)nc2cc(-c3ccc(F)cc3)sc2c1=O | 0%
24 | COc1ccc(Br)cc1/C=N/Nc1ccc(S(=O)(=O)Nc2ccccc2C(=O)O)cc1[N+](=O)[O-] | -66% (active)
25 | CCC(=O)c1ccc(N2CCN(C(=O)c3cc([N+](=O)[O-])ccc3F)CC2)c(F)c1 | 15%
26 | CCCS(=O)(=O)NC(=O)C1(C)CCN(C(=O)c2sccc2C)C1 (stereo not given) | 18.5%
27 | O=C(NC1=NCCS1)c1ccc(Cl)s1 | -77% (active)
28 | COC(=O)[C@]12CCCCC=C1N(Cc1ccccc1)C(=O)[C@H](CC(=O)NCc1ccc(C)o1)C2 | 0.174%

Row | Compound | max response, negative = inhibition
29 | COC(=O)c1ccc2nc(-c3ccc(F)cc3)c(Cc3ccc(C)cc3)n2c1 | 19.7%
30 | CCNC(=O)C1(C)CCN(C(=O)c2ccccc2)C1 (stereo not given) | 0%
31 | O=C(COc1cccc(-n2cnnn2)c1)NCCC1=CCCCC1 | -5.35%
32 | CN(C)CCNC(=O)c1cccc(-c2cnc3c(NC=O)cc(-c4cccc(C(F)(F)F)c4)cn23)c1 | 0%
33 | O=C(COC(=O)c1ccccc1)c1ccc2c(c1)OCCO2 | -5.24%
34 | Oc1c(CN2CCN(c3ccc(F)cc3)CC2)cc(Cl)c2cccnc12 | -59.7% (active)
35 | O=C(NC1CCCC1)C1c2ccccc2OCC(=O)N1Cc1ccccc1 (stereo not given) | 4.78%
36 | COc1cccc(NC(=O)N(C)C[C@@H]2Oc3ncc(Br)cc3C(=O)N([C@@H](C)CO)C[C@H]2C)c1 | -24.9%
37 | COC(=O)c1ccc(CN2CCC(CO)(Cc3ccc(OC)cc3)CC2)cc1 | -62.3% (active)
38 | O=C1NC[C@H](Cc2ccc(O)cc2)N(C[C@H]2CCCN2C[C@H](Cc2ccccc2)N2C[C@H](Cc3ccccc3)N(CCc3ccccc3)C(=O)C2=O)C1=O | -27.9%
39 | COc1ccc(C(CNC(=O)c2cccnc2SC)N2CCOCC2)cc1 (stereo not given) | -18.5%
40 | CN(C)c1ccc(/C=N/Nc2cc(N3CCOCC3)nc(N3CCOCC3)n2)cc1 | -13.4%
41 | CCc1ccc(NC(=O)CN2CCC(C(=O)c3ccc(OC)cc3)CC2)cc1 | -50.9% (active)
42 | CC1(C(=O)NCc2ccc(F)c(F)c2)Cc2c(-c3ccc4c(c3)OCO4)ccnc2O1 (stereo not given) | 19.2%
43 | Cc1ccc2c(c1)C1CN(C)CCC1N2S(=O)(=O)c1ccc(Oc2ccc([N+](=O)[O-])cc2)cc1 (stereo not given) | -68.7% (active)
44 | CCc1nc2ccc(C(=O)NC3CCN(Cc4ccccc4)CC3)cn2c1N(C)CCN1CCOCC1 | 14%
45 | CCOc1ccc(CC(=O)NC2CCN(Cc3ccccc3)CC2)cc1 | -12.8%
46 | Cc1cccc2c1-c1sc(C(=O)NCCCN3CCc4ccccc4C3)cc1CO2 | -63.3% (active)
47 | O=C(NCC(O)c1nc2ccccc2[nH]1)c1ccc(Br)cc1 (stereo not given) | -3.7%
48 | COc1ccc(NC(=O)C2(C)Cc3c(-c4ccc(C(N)=O)cc4)ccnc3O2)cc1 (stereo not given) | -3.64%
49 | COC(=O)C[C@@H]1C=C[C@@H](NC(=O)c2ccc3c(c2)OCO3)[C@@H](CO)O1 | -7.72%
50 | COCc1cc(C)nc2sc(C(=O)NC3CCCCC3)c(N)c12 | -50.5% (active)
51 | Cc1cc(C)n(-c2ccc(Cl)c(C(=O)O)n2)n1 | -86.2% (active)
52 | CCOc1ccc2[nH]c(=O)c(CN(CCCO)C(C)=O)cc2c1 | 3.99%
53 | CC1(C(=O)NS(=O)(=O)c2cccc(OC(F)F)c2)CCN1C(=O)C1CC1 (stereo not given) | -9.73%
54 | c1ccc2cc3[nH]c(CN4CCCCC4)nc3cc2c1 | -50.3% (active)
55 | CCCc1ccc(OCC(O)CN2CCN(CCO)CC2)cc1 (stereo not given) | 6.19%
